Assay results from PubChem BioAssay (NCI).
This is part of a sample that, as a whole, favours compounds with a hit. Of some 79,000 tested, about 15% had one in any assay. Unmarked numbers belong to inactive results. Active and inactive are the calls of the source. Rule as the data show it: active = growth inhibition above about 70%; inactive = the rest.

Experiment: NCI Yeast Anticancer Drug Screen. Data for the sgs1 mgt1 strain (AID 161);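 also: 0% = growth of cultures given vehicle only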
Conditions: S. cerevisiae sgs1 mgt1 strain, at 50.0 µM, hits give high values
Procedure, shortened: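 Read-out: growth inhibition vs vehicle controls. Cells: mutant yeast strain deficient in DNA damage repair.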

Question: Which growth inhibition does the source give for `C=CCCC(C)(C(=O)OCC)C(=O)OCC` here?
Answer: The growth inhibition was -23.9%.

Question: For `C(CCC[Si]12OCCN(CCO1)CCO2)CC[Si]12OCCN(CCO1)CCO2`, which growth inhibition is on record?
Answer: Its growth inhibition is 20.1%.

Question: With `C=C1C2CC[C@@]3(CC[C@@H]4[C@@]5(C)CCC[C@@]4(CN4CCO[C@H]45)[C@@H]3C2)[C@@H]1O` as the molecule, how does the growth inhibition read?
Answer: The growth inhibition was 11.1%.

Question: For `CCC(C)C(N)C1=NC(C(=O)NC(CC(C)C)C(=O)NC(CCC(=O)O)C(=O)NC(C(=O)NC2CCCCNC(=O)C(CC(N)=O)NC(=O)C(CC(=O)O)NC(=O)C(Cc3cnc[nH]3)NC(=O)C(Cc3ccccc3)NC(=O)C(C(C)CC)NC(=O)C(CCCN)NC2=O)C(C)CC)CS1` (stereo not given), which growth inhibition is on record?
Answer: Its growth inhibition is 0.2%.

Question: For `NC(=S)Cc1ccccn1`, which growth inhibition is on record?
Answer: Its growth inhibition is 9.25%.

Question: Which growth inhibition does the source give for `Cc1ccc(/C=N/NC(N)=S)c(C)c1` here?
Answer: Its growth inhibition is 17.3%.

Question: Which growth inhibition does the source give for `CCOC(=O)CC(C)C(C(=O)OCC)C(=O)OCC` (stereo not given) here?
Answer: Its growth inhibition is -9.15%.

Question: Which growth inhibition does the source give for `CN(C)c1nc(=NCc2ccncc2)ss1` here?
Answer: Its growth inhibition is 2%.

Question: For `CN(C)C(=O)Sc1ccc(N(C)C)cc1`, which growth inhibition is on record?
Answer: Its growth inhibition is -11.3%.

Question: For `Cc1nc(C)c(N2CCN(S(=O)(=O)N(Cc3ccccc3)Cc3ccccc3)CC2)c(=O)[nH]1`, which growth inhibition is on record?
Answer: The growth inhibition was -32.3%.

Question: For `CCCC1SCC(C)(C)NC1=O` (stereo not given), which growth inhibition is on record?
Answer: The growth inhibition was -1.9%.

Question: With `CCCCCCP(=O)(CCCCCC)C1CCCCC1` as the molecule, how does the growth inhibition read?
Answer: Its growth inhibition is 99.3% (active).

Question: Which growth inhibition does the source give for `Clc1ccc(-c2nnc(-c3ccc4ccccc4c3)o2)cc1Cl` here?
Answer: The growth inhibition was 7.15%.

Question: For `Nc1ccc(S(=O)(=O)Nc2nc3ccccc3nc2Nc2ccc(S(N)(=O)=O)cc2)cc1`, which growth inhibition is on record?
Answer: The growth inhibition was -13.8%.

Question: For `O=S1(=O)CCC(Br)c2ccccc2C1` (stereo not given), which growth inhibition is on record?
Answer: The growth inhibition was -7%.
